For some assays here: Entries with a potency or affinity are not part of this list. Activity calls are given as the source filed them. Unless noted, how the calls were made is not given here.
Columns and labels:
[1] = antimalarial activity against Dd2 strain (AID 2302;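 active means growth inhibition above 50% at the single 2 µM test dose, taken to imply half-maximal potency below 2 µM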;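 further: 0% = DMSO untreated growth and 100% = chloroquine plus artemisinin killed control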); conditions: P. falciparum Dd2 in RBCs, LDH growth readout, 72 h; at 2 µM; active compounds read high
[2] = HepG2 cytotoxicity, primary screen, cytotoxicity control for P. falciparum antimalarial project, cell-based, ATP luminescence (AID 2303;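 active means inhibition above 50%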;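 further: 0% = DMSO wells and 100% = digitonin-killed cells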); conditions: HepG2 viability, 24-48 h, at 10 µM, active compounds read high
[3] = target: L-lactate dehydrogenase (Plasmodium falciparum (isolate CDC / Honduras)) (UniProt Q27743); assay: PfLDH activity inhibition – cell lysate, 3D7 strain, counter-screen for P. falciparum growth inhibition project (AID 2304);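 further: 0% = vehicle and 100% = reference inhibitor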; conditions: P. falciparum 3D7 crude extract, LDH APAD/NBT absorbance; at 2 µM; active compounds read high
[4] = inhibition of 3D7 malaria parasite growth – strain 3D7 (AID 2306);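 further: 0% = DMSO wells and 100% = chloroquine plus artemisinin control wells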; conditions: P. falciparum 3D7 erythrocytic growth, LDH absorbance, 72 h; at 2 µM; active compounds read high
[5] = target: Calcium-dependent protein kinase 1 (Plasmodium falciparum (isolate 3D7)) (UniProt P62344); assay: PfCDPK1 kinase inhibitors, biochemical, TCAMS library (AID 1159585; cut-off not given, nearly all actives have IC50 up to about 0.98 µM;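 further: inhibitors leave more ATP so luminescence rises with inhibition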); conditions: recombinant PfCDPK1, Kinase-Glo ATP depletion luminescence
[6] = target: Plasmodium falciparum protein kinase 6 (PK6, PF3D7_1337100) (UniProt Q8IDW1); assay: PfPK6 kinase inhibitors, biochemical, TCAMS library (AID 1159586); conditions: recombinant PfPK6, Kinase-Glo ATP depletion luminescence
[7] = target: Protein kinase 7 (PK7), Plasmodium falciparum 3D7 (PF3D7_0213400) (UniProt Q7YTF7); assay: inhibition of Plasmodium PK7 catalytic activity – biochemical, TCAMS antimalarial set, Kinase-Glo luminescence (AID 1159587); conditions: recombinant PfPK7, Kinase-Glo ATP depletion luminescence
[8] = target: Calcium-dependent protein kinase 4 (Plasmodium falciparum (isolate 3D7)) (UniProt Q8IBS5); assay: PfCDPK4 kinase inhibitors, biochemical, TCAMS library (AID 1159588; cut-off not given, nearly all actives have IC50 up to about 0.91 µM); conditions: recombinant PfCDPK4, Kinase-Glo ATP depletion luminescence
Chain of Calcium-dependent protein kinase 4 (Plasmodium falciparum (isolate 3D7)) (Q8IBS5 whole entry, looked up): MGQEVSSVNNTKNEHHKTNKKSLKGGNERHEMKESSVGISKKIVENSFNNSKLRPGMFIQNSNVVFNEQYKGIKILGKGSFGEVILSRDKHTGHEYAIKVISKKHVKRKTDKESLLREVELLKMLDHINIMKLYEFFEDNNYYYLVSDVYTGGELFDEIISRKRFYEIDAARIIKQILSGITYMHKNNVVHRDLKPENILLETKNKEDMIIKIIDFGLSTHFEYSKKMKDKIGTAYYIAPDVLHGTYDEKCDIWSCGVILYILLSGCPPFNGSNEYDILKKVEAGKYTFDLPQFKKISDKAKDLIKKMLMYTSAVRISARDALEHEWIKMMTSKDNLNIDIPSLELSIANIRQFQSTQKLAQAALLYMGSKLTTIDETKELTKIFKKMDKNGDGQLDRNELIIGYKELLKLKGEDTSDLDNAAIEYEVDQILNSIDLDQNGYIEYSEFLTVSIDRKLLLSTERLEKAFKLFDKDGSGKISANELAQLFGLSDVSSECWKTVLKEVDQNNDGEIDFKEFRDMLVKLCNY

Chain of Protein kinase 7 (PK7), Plasmodium falciparum 3D7 (PF3D7_0213400) (Q7YTF7 1-343): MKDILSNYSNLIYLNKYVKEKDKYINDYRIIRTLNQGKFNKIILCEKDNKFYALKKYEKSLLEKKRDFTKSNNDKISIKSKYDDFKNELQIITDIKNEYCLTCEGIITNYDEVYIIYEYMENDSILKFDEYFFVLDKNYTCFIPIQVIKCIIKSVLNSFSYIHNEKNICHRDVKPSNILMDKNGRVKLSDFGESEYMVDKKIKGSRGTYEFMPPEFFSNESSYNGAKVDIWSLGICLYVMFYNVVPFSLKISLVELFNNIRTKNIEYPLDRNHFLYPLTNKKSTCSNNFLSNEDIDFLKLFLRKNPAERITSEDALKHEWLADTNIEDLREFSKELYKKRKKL
Chain of Calcium-dependent protein kinase 1 (Plasmodium falciparum (isolate 3D7)) (P62344 whole entry, looked up): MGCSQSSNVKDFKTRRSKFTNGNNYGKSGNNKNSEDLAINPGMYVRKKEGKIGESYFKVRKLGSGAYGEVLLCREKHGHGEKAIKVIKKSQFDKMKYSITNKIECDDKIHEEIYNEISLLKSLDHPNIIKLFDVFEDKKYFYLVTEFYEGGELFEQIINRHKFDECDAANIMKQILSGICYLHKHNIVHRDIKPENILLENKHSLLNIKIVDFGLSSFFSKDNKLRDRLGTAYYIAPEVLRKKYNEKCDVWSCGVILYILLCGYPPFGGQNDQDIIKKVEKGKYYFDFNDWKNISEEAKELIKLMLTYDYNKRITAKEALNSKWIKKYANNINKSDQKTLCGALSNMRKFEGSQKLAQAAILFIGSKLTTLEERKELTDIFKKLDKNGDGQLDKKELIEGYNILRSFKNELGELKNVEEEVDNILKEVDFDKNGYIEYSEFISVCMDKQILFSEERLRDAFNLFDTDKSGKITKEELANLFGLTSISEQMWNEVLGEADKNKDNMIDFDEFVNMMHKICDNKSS
Chain of L-lactate dehydrogenase (Plasmodium falciparum (isolate CDC / Honduras)) (Q27743 whole entry, looked up): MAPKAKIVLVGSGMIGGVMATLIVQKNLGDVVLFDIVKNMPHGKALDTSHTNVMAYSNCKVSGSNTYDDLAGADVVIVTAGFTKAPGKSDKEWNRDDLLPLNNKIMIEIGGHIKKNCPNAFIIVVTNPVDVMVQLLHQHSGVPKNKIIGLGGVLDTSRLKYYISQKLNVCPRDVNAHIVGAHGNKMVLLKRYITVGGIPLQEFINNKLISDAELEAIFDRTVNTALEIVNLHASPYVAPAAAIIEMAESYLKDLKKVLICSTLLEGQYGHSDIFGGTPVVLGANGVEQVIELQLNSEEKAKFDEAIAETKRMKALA
Chain of Plasmodium falciparum protein kinase 6 (PK6, PF3D7_1337100) (Q8IDW1 1-305): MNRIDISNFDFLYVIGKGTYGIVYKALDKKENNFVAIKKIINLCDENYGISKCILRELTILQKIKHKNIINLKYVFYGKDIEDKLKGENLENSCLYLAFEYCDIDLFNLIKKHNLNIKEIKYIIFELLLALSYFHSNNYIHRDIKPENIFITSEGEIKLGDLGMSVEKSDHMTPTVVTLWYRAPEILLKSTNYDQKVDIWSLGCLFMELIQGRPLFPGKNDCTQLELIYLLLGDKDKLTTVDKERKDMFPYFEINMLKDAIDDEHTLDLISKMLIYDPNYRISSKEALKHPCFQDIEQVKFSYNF

COc1ccc2nccc([C@@H](O)CN3CCC(NCc4cc5cccc(OCc6ccccc6)c5[nH]4)CC3)c2c1
active: growth inhibition [4] 101%
inactive: growth inhibition [1] 40% | inhibition [2] 13% | inhibition [3] 1% | outcome [5] | outcome [6] | outcome [7] | outcome [8]

CN1CCN(c2nsc3ccc(-c4ccc(NC(=O)Nc5ccccc5)cc4)cc23)CC1
active: growth inhibition [1] 98% | growth inhibition [4] 102%
inactive: inhibition [2] 38% | inhibition [3] -1% | outcome [5] | outcome [6] | outcome [7] | outcome [8]

COc1cc2nc(N3CCC(CNC(=O)c4ccc(-c5ccc(-c6noc(C)n6)cc5)cc4)CC3)nc(N)c2cc1OC
active: growth inhibition [1] 100% | inhibition [2] 96% | growth inhibition [4] 98%
inactive: inhibition [3] 1% | outcome [5] | outcome [6] | outcome [7] | outcome [8]

COc1cccc2cc(C(=O)N[C@@H](CC(C)C)C(=O)N[C@H](/C=N/N3CCOC3=O)CC(C)C)oc12
inactive: inhibition [2] 4% | inhibition [3] -2% | outcome [5] | outcome [6] | outcome [7] | outcome [8]
active: growth inhibition [1] 72% | growth inhibition [4] 90%

CC1(CCCCN2CCC(c3c[nH]c4cnccc34)CC2)C(=O)Nc2cccc(Cl)c21 (stereo not given)
active: growth inhibition [4] 100%
inactive: growth inhibition [1] -1% | inhibition [2] 26% | inhibition [3] 0% | outcome [5] | outcome [6] | outcome [7] | outcome [8]

Cc1cc(-c2cccc(CNC3CCN(C)CC3)c2)ccc1S(=O)(=O)NCCc1ccccn1
active: growth inhibition [1] 72% | growth inhibition [4] 97%
inactive: inhibition [2] 22% | inhibition [3] 2% | outcome [5] | outcome [6] | outcome [7] | outcome [8]

CC1(C)Cc2c(oc3ncn(CCn4cnc5oc6c(c5c4=N)CC(C)(C)SC6)c(=N)c23)CS1
active: growth inhibition [1] 93% | growth inhibition [4] 98%
inactive: inhibition [2] -11% | inhibition [3] 0% | outcome [5] | outcome [6] | outcome [7] | outcome [8]

CN(CCc1ccccc1)c1ncc(-c2ccccc2CNCc2ccccc2O)cn1
inactive: inhibition [2] 10% | inhibition [3] -2% | outcome [5] | outcome [6] | outcome [7] | outcome [8]
active: growth inhibition [1] 94% | growth inhibition [4] 99%

Nc1ccc(-c2cc(Cl)cc(Cl)c2)cc1-c1cc2ccccc2[nH]1
inactive: inhibition [2] -9% | inhibition [3] 0% | outcome [5] | outcome [6] | outcome [7] | outcome [8]
active: growth inhibition [1] 97% | growth inhibition [4] 101%

Cc1nn(C)cc1C(C)Nc1nncc(-c2ccc(C(F)(F)F)cc2)n1 (stereo not given)
inactive: inhibition [2] -3% | inhibition [3] -5% | outcome [5] | outcome [6] | outcome [7] | outcome [8]
active: growth inhibition [1] 99% | growth inhibition [4] 100%

COc1cc2nc(NCC3CCN(c4nc(N)c5cc(OC)c(OC)cc5n4)CC3)nc(N)c2cc1OC
active: growth inhibition [1] 73% | growth inhibition [4] 92%
inactive: inhibition [2] 12% | inhibition [3] -2% | outcome [5] | outcome [6] | outcome [7] | outcome [8]

O=C(/C=C/c1ccc(CNCCN2CCOCC2)cc1)NCCc1ccccc1
active: growth inhibition [4] 94%
inactive: growth inhibition [1] 3% | inhibition [2] 9% | inhibition [3] -2% | outcome [5] | outcome [6] | outcome [7] | outcome [8]

CC1(C)N=C(N)N=C(N)N1OCOc1cc(Cl)c(Cl)cc1Cl
inactive: inhibition [3] -3% | outcome [5] | outcome [6] | outcome [7] | outcome [8]
active: growth inhibition [1] 98% | inhibition [2] 66% | growth inhibition [4] 96%

COc1ccc(CN2CCCN(Cc3cccc(NC(=O)c4ccc5ccccc5c4)c3)CC2)cc1
inactive: growth inhibition [1] 11% | inhibition [2] 27% | inhibition [3] -5% | outcome [5] | outcome [6] | outcome [7] | outcome [8]
active: growth inhibition [4] 93%

N#Cc1ccc2c(c1)CCN(CCC1CCC(NC(=O)Nc3ccncc3)CC1)C2 (stereo not given)
active: growth inhibition [4] 85%
inactive: growth inhibition [1] 3% | inhibition [2] 6% | inhibition [3] -4% | outcome [5] | outcome [6] | outcome [7] | outcome [8]

NC(=O)c1ccsc1NC(=O)CNC(c1ccccc1)c1ccc(Cl)cc1 (stereo not given)
inactive: inhibition [2] 25% | inhibition [3] -3% | outcome [5] | outcome [6] | outcome [7] | outcome [8]
active: growth inhibition [1] 89% | growth inhibition [4] 83%

CC(=O)N1N=C(c2[nH]c3ccc(Br)cc3c2C)OC1c1ccccc1 (stereo not given)
active: growth inhibition [1] 68% | growth inhibition [4] 86%
inactive: inhibition [2] 8% | inhibition [3] 0% | outcome [5] | outcome [6] | outcome [7] | outcome [8]

CC(=O)CCc1ccc(OCCN(Cc2ccccc2C(F)(F)F)c2ccc(C#N)c(C(F)(F)F)c2)cc1
active: growth inhibition [1] 87% | growth inhibition [4] 100%
inactive: inhibition [2] 14% | inhibition [3] 0% | outcome [5] | outcome [6] | outcome [7] | outcome [8]

N#Cc1ccc2c(c1)CN(CCC1CCC(NC(=O)c3cc4cc(OC(F)(F)F)ccc4[nH]3)CC1)CC2 (stereo not given)
active: growth inhibition [4] 101%
inactive: growth inhibition [1] 19% | inhibition [2] 4% | inhibition [3] 4% | outcome [5] | outcome [6] | outcome [7] | outcome [8]

C[C@@H](N=C(Nc1ccc(-c2ccccc2)cc1)Nc1ccc(C#N)cc1O)c1ccc(Br)cc1
inactive: inhibition [2] 9% | inhibition [3] 2% | outcome [5] | outcome [6] | outcome [7] | outcome [8]
active: growth inhibition [1] 95% | growth inhibition [4] 99%

COc1cccc(-c2cc(C(F)(F)F)n3ncc(C(=O)Nc4cc(C)ccc4O)c3n2)c1
inactive: inhibition [2] -4% | inhibition [3] 3% | outcome [5] | outcome [6] | outcome [7] | outcome [8]
active: growth inhibition [1] 99% | growth inhibition [4] 98%

CCn1ccc2c(N3CCCCS3(=O)=O)cc(C(=O)N[C@@H](Cc3ccccc3)[C@H](O)CNC(C)(C)CCCC(C)C)cc21
active: growth inhibition [1] 98% | growth inhibition [4] 96%
inactive: inhibition [2] 23% | inhibition [3] -6% | outcome [5] | outcome [6] | outcome [7] | outcome [8]

COc1ccc(CC2(c3ccc(F)cc3)N=C(N)N(CCCc3ccccc3)C2=O)cc1 (stereo not given)
active: growth inhibition [1] 97% | growth inhibition [4] 99%
inactive: inhibition [2] 38% | inhibition [3] 0% | outcome [5] | outcome [6] | outcome [7] | outcome [8]

CC1(C)N=C(N)N=C(N)N1OCOc1ccc(Cl)cc1
inactive: inhibition [3] 6% | outcome [5] | outcome [6] | outcome [7] | outcome [8]
active: growth inhibition [1] 96% | inhibition [2] 68% | growth inhibition [4] 94%

CCN(CC)CCON=Cc1cc(C)c2[nH]c3ccc(OCc4ccccc4)cc3c2c1C
active: growth inhibition [4] 98%
inactive: growth inhibition [1] 29% | inhibition [2] 29% | inhibition [3] 1% | outcome [5] | outcome [6] | outcome [7] | outcome [8]

CCCCCCn1c(Sc2ccc(C#N)c([N+](=O)[O-])c2)nnc1-c1ccccc1
inactive: growth inhibition [1] 41% | inhibition [2] 23% | inhibition [3] -1% | outcome [5] | outcome [6] | outcome [7] | outcome [8]
active: growth inhibition [4] 97%

COc1cc(NC(=O)/C=C/c2cc(F)cc(F)c2F)cc(OCCN2CCCCC2)c1
active: growth inhibition [1] 80% | growth inhibition [4] 102%
inactive: inhibition [2] 10% | inhibition [3] 0% | outcome [5] | outcome [6] | outcome [7] | outcome [8]

COc1cccc(Cc2cnc3nc(N)nc(N)c3c2C)c1
active: growth inhibition [1] 76% | inhibition [2] 57% | growth inhibition [4] 94%
inactive: inhibition [3] 0% | outcome [5] | outcome [6] | outcome [7] | outcome [8]

O=[N+]([O-])c1ccccc1C=NNc1ccnc2ccccc12
inactive: inhibition [2] 3% | inhibition [3] 2% | outcome [5] | outcome [6] | outcome [7] | outcome [8]
active: growth inhibition [1] 98% | growth inhibition [4] 101%

c1ccc2[nH]c(-c3ccc(-c4ccc(CN5CCN(CCN6CCOCC6)CC5)cc4)s3)nc2c1
active: growth inhibition [1] 100% | growth inhibition [4] 100%
inactive: inhibition [2] 39% | inhibition [3] -2% | outcome [5] | outcome [6] | outcome [7] | outcome [8]

COc1cc(NC(=O)/C=C/c2cc(F)cc(F)c2F)cc(OCCN2CCC3(CC2)OCCO3)c1
inactive: growth inhibition [1] 26% | inhibition [2] 17% | inhibition [3] -3% | outcome [5] | outcome [6] | outcome [7] | outcome [8]
active: growth inhibition [4] 98%

CCOc1ccc(C(=O)Nc2cc(Br)c3c(c2)CNCC3)cc1C(F)(F)F
inactive: growth inhibition [1] 22% | inhibition [2] 15% | inhibition [3] 6% | outcome [5] | outcome [6] | outcome [7] | outcome [8]
active: growth inhibition [4] 98%

FC(F)(F)Oc1ccc(-c2cnc3ccc(NCc4ccncc4)nn23)cc1
active: growth inhibition [1] 54% | growth inhibition [4] 97%
inactive: inhibition [2] 19% | inhibition [3] -3% | outcome [5] | outcome [6] | outcome [7] | outcome [8]

O=C(/C=C/c1ccc(Cl)c(Cl)c1)NCCCCCN1CCCN(C(=O)Nc2cc(F)cc(F)c2)CC1
inactive: growth inhibition [1] 1% | inhibition [2] 4% | inhibition [3] 0% | outcome [5] | outcome [6] | outcome [7] | outcome [8]
active: growth inhibition [4] 94%

COc1cccc(C2CCN(CCCCNC(=O)c3ccc(NC(=O)c4ccc(Cl)cc4)cc3)CC2)c1
inactive: growth inhibition [1] 40% | inhibition [2] 18% | inhibition [3] -5% | outcome [5] | outcome [6] | outcome [7] | outcome [8]
active: growth inhibition [4] 99%

O=C(CSc1nc2ccc([N+](=O)[O-])cc2s1)Nc1ccccc1-c1ccccc1
active: growth inhibition [4] 80%
inactive: growth inhibition [1] 49% | inhibition [2] -1% | inhibition [3] 0% | outcome [5] | outcome [6] | outcome [7] | outcome [8]

Cc1cc(N2CCCC2)nc(Nc2ccc(NC(=O)C3CCCC3)cc2)n1
inactive: inhibition [2] 27% | inhibition [3] 1% | outcome [5] | outcome [6] | outcome [7] | outcome [8]
active: growth inhibition [1] 81% | growth inhibition [4] 102%

COc1ccc2ncc(Cl)c([C@H](O)CN3CCC(NCc4cc5c(cn4)OCCO5)CC3)c2c1
inactive: inhibition [2] 10% | inhibition [3] 1% | outcome [5] | outcome [6] | outcome [7] | outcome [8]
active: growth inhibition [1] 100% | growth inhibition [4] 100%

O=C(/C=C/c1ccc(Cl)c(Cl)c1)NCCCCCCN1CCCN(C(=O)Nc2cccc(C(F)(F)F)c2)CC1
active: growth inhibition [4] 95%
inactive: growth inhibition [1] 0% | inhibition [2] 25% | inhibition [3] -3% | outcome [5] | outcome [6] | outcome [7] | outcome [8]

O=C(CSc1nc(-c2ccccc2Cl)ns1)Nc1cccc(F)c1
active: growth inhibition [1] 81% | growth inhibition [4] 93%
inactive: inhibition [2] -5% | inhibition [3] -1% | outcome [5] | outcome [6] | outcome [7] | outcome [8]
